From PubChem BioAssay (NCI)
About 79,000 compounds went through this panel and 15% of them were active in at least one assay; those are over-represented in the sample as a whole. Activity calls are given as the source filed them. Rule as the data show it: active = growth inhibition above about 70%; inactive = the rest.

Tests used:
[1] = NCI Yeast Anticancer Drug Screen. Data for the rad50 strain (AID 155);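 also: 0% = growth of vehicle-only cultures of the same strain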; conditions: S. cerevisiae rad50 strain growth inhibition; at 50.0 µM; active compounds read high
In short: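 Growth of the mutant yeast was measured after compound exposure and referenced to vehicle-treated cultures.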

[2] = NCI Yeast Anticancer Drug Screen. Data for the mec2-1 strain (AID 157); conditions: S. cerevisiae mec2-1 strain, at 50.0 µM, active compounds read high
In short: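 Compounds were applied to mec2-1 yeast cells. Their growth was then compared with that of vehicle-treated cultures to give growth inhibition.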

[3] = NCI Yeast Anticancer Drug Screen. Data for the sgs1 mgt1 strain (AID 161);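 also: 0% = growth of cultures given vehicle only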; conditions: S. cerevisiae sgs1 mgt1 strain, at 50.0 µM, active compounds read high
In short: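 Yeast cells carrying a defined DNA-repair defect were exposed to test compounds. Growth inhibition was measured relative to vehicle-treated controls.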

[4] = NCI Yeast Anticancer Drug Screen. Data for the cln2 rad14 strain (AID 165);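 also: 0% = growth equal to vehicle treated cultures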; conditions: S. cerevisiae cln2 rad14 strain, at 50.0 µM, active compounds read high
In short: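 Strain: cln2 rad14 yeast, altered in cell cycle control and DNA damage repair. Read-out: growth inhibition vs vehicle.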

[5] = NCI Yeast Anticancer Drug Screen. Data for the bub3 strain (AID 167); conditions: S. cerevisiae bub3 mutant strain, at 50.0 µM, active compounds read high
In short: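 Whole-cell yeast assay. The mutant strain was incubated with compounds, and growth inhibition was determined by comparison with vehicle-treated cells.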

[6] = NCI Yeast Anticancer Drug Screen. Data for the mlh1 rad18 strain (AID 175); conditions: S. cerevisiae mlh1 rad18 strain growth inhibition; at 50.0 µM; active compounds read high
In short: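 A repair-deficient yeast strain is exposed to test compound, and growth is scored relative to vehicle-treated controls.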

Measured: growth inhibition

CSc1nc(C)cc(N(C)c2ccccc2)n1
inactive: [1] -5.9% | [2] 0.25% | [3] 8.85% | [4] -8.9% | [5] -18.2% | [6] 14.6%

CSC1(SC)CCCCCCCCCCC1
inactive: [1] -19.8% | [2] -17.2% | [3] -17.9% | [4] -15.9% | [5] -34.9% | [6] -29.4%

N#CC(=S)Nc1ccc(Cl)c(Cl)c1
inactive: [1] -4.8% | [2] 27.9% | [3] 22.6% | [4] -36% | [5] -1.95% | [6] 31.8%

COC(=O)c1nc(N)nc(C(=O)OC)c1C(=O)c1cccc2ccccc12
inactive: [1] -33.5% | [2] -26.1% | [3] 1.65% | [4] -26.8% | [5] -33.3% | [6] -20.9%

O=C(O)c1cccc(SS(=O)(=O)c2cccc(C(=O)O)c2)c1
inactive: [1] -18.4% | [2] -13.4% | [3] -10.1% | [4] 9.45% | [5] 7.5% | [6] -7.45%

O=C(Nc1ccc(CSc2ccc(Cl)cc2)o1)N1CCOCC1
inactive: [1] 15.7% | [2] 8% | [3] 40.8% | [4] 20.9% | [5] 38.4% | [6] 25.4%

Cc1cc(=NO)cc(C)n1O
inactive: [1] 43.5% | [2] 21% | [3] 54.9% | [4] -3.3% | [5] 3.55% | [6] 7.85%

CCOC(=O)C(N)Cc1cc(I)c(O)c(I)c1 (stereo unspecified)
inactive: [1] -20.1% | [2] -31.1% | [3] -14.4% | [4] 7.8% | [5] -23.2% | [6] -25.1%

COc1ccc(/C=C/C(=O)C(C)(C)CN2CCCCC2)cc1
inactive: [1] 39.9% | [2] 24.9% | [3] 20.5% | [4] 37.8% | [5] 36.5% | [6] 39.2%

ClC1(c2ccccc2)c2ccccc2C(Cl)(c2ccccc2)c2ccccc21 (stereo unspecified)
inactive: [1] 17.9% | [2] 0.1% | [3] -6.7% | [4] -3.8% | [5] 12.2% | [6] 27.9%

CC(Cl)C(=O)N(C)c1ccccc1 (stereo unspecified)
inactive: [1] 3.6% | [2] -14.8% | [3] -2.9% | [4] -16% | [5] -14.8% | [6] -14.1%

COC(=O)/C(=N\O)C(C(=O)C=C(C)C)C(=O)C(=O)Nc1ccccc1C (stereo unspecified)
inactive: [1] -5.8% | [2] -21.6% | [3] -8.35% | [4] 7.4% | [5] -14.1% | [6] -18.1%

COC(=O)C1=C(C(=O)OC)C2CCC1O2
inactive: [1] -0.5% | [2] -6% | [3] -0.4% | [4] -11.7% | [5] 8.35% | [6] -17.6%

CC(=O)OCC1OC(n2c(C)c(C(C)=O)c(-c3ccc(Cl)cc3)c(C#N)c2=S)C(OC(C)=O)C(OC(C)=O)C1OC(C)=O (stereo unspecified)
inactive: [1] -37.9% | [2] -9.55% | [3] -2.1% | [4] 12.2% | [5] 9.15% | [6] -2.65%

CCCCCCCCCO
inactive: [1] 13.7% | [2] -4.8% | [3] 19.9% | [4] 11.3% | [5] 12.8% | [6] 19.3%

CCOC(=O)C(=CN(C)c1ccc([N+](=O)[O-])cc1)C(=O)OCC
inactive: [1] 0.15% | [2] 6.65% | [3] 15.6% | [4] 12.1% | [5] 24.4% | [6] 15.5%

CC(=O)OCC1OC(n2nnc(CCl)c2CCl)C(OC(C)=O)C(OC(C)=O)C1OC(C)=O (stereo unspecified)
inactive: [1] 38.5% | [2] 8.7% | [3] 0.5% | [4] -3.15% | [5] -0.25% | [6] 8.45%

CCC1(C#N)N=C(c2ccccc2)c2ccccc2N1C(=O)Oc1ccccc1 (stereo unspecified)
inactive: [1] 3.65% | [2] 2.65% | [3] -9.7% | [4] -15.7% | [5] 11.1% | [6] 19.6%

CC(C(/C=N/NC(N)=S)=N/NC(N)=S)N1C(=O)c2ccccc2C1=O (stereo unspecified)
inactive: [1] 3.75% | [2] -11.2% | [3] -16.9% | [4] -5.1% | [5] 2.45% | [6] 23.9%

C=C(C)C(=O)OCC(O)C[N+](C)(C)C (stereo unspecified)
inactive: [1] 0.35% | [2] -15.8% | [3] 2.9% | [4] 11.2% | [5] 5.1% | [6] 4.3%

Cc1ccc(NC(=S)NCCc2ccccn2)cc1C
inactive: [1] 29.2% | [2] 13.8% | [3] 28.9% | [4] 1.45% | [5] 21.3% | [6] 21.6%

FC(F)(F)c1ccccc1N=Cc1cccs1
inactive: [1] -12.1% | [2] -9.55% | [3] 23.1% | [4] 3.05% | [5] 13.4% | [6] 20.3%

NC(=O)N1CCCC1=O
inactive: [1] -18.4% | [2] -18.9% | [3] -20.8% | [4] -8.5% | [5] -11.3% | [6] -20.9%

C=CS(=O)(=O)CCOc1ccc(Cl)cc1Cl
active: [1] 98.8% | [2] 99.2% | [3] 99.7% | [4] 97.8% | [5] 98.4% | [6] 98.9%

CCCCCCCCCCCCCCCCC[CH2][Sn]([Cl])([CH2]CCCCCCCCCCCCCCCCC)[CH2]CCCCCCCCCCCCCCCCC
inactive: [1] 9.15% | [2] -1.2% | [3] -16.7% | [4] -2.55% | [5] -2.1% | [6] -13.7%

O=C1CS(=O)(=O)c2ccccc21
inactive: [1] -11.4% | [2] 1.5% | [3] 1.5% | [4] -13.3% | [5] -8.8% | [6] 22.2%

CC(C)CCc1ccc2ccc3cccc4ccc1c2c34
inactive: [1] -17.6% | [2] 3.55% | [3] -1.15% | [4] -26.3% | [5] -0.85% | [6] -8.1%

S=c1nc[nH]c2nc[nH]c12
inactive: [1] -18% | [2] 0.25% | [3] -6.75% | [4] -66.5% | [5] 10.8% | [6] 20.1%

O=C(/C=C/c1ccc([N+](=O)[O-])cc1)NN=C(c1ccccc1)c1ccccc1
inactive: [1] -20.4% | [2] -16.4% | [3] -12.3% | [4] -7.1% | [5] -9.5% | [6] -0.15%

O=[N+]([O-])c1cccc(OCC2CO2)c1 (stereo unspecified)
inactive: [1] 9% | [2] -23.8% | [3] -0.75% | [4] -13.2% | [5] -2.1% | [6] 34.5%

CN(C)c1ccc(C(=N)c2ccc(N(C)C)cc2)cc1
inactive: [1] -3.85% | [2] 4.9% | [3] -6% | [4] -35.5% | [5] 5.45% | [6] -0.15%

CCCC(=O)C(N)Cc1ccc(O)cc1 (stereo unspecified)
inactive: [1] -16.6% | [2] -10.3% | [3] 4.35% | [4] -9.35% | [5] -16.1% | [6] -1.7%

CC(=O)OCCCC(C)Nc1ccnc2cc(Cl)ccc12 (stereo unspecified)
inactive: [1] -8.15% | [2] -8.95% | [3] -2.35% | [4] 19.9% | [5] -7.9% | [6] 11.3%

Cc1ccc(C(C#N)c2ccc(N)cc2)cc1 (stereo unspecified)
inactive: [1] 21.9% | [2] -21.3% | [3] 29.9% | [4] 17.1% | [5] 20.2% | [6] 32.5%

CCCC[N+](C)(CCCC)CCCC
inactive: [1] 9.15% | [2] 9.65% | [3] 7.8% | [4] -1.15% | [5] 14.2% | [6] 3.3%

COC(=O)c1ccccc1N=NNc1ccc(C(F)(F)F)c([N+](=O)[O-])c1
inactive: [1] -10.4% | [2] -1.85% | [3] 16.1% | [4] -2.35% | [5] 9.95% | [6] -11.7%
